Screening results deposited in PubChem BioAssay by Milwaukee Institute for Drug Discovery.
The list is not random: actives were taken first. Their share in the collection is about 6.9%.
Cy5 interf NS3h = Cy5 fluorescence quenchers or enhancers, artefact control for HCV NS3 helicase inhibitor project, biochemical, ChemBridge library, Cy5 readout. Cy5-dT15 DNA with NS3h, fluorescence interference; actives lie on both sides; signal over control mean, under 1 quenches. fluorescence interference ratio at 100 µM. 16,000 tested, 6% active. AID 720488, 2013;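 active means compound fluorescence over control fluorescence at most 0.8, a quencher, or at least a set upper limit, an enhancer; inactive means ratio between 0.8 and the set upper limit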
HCV NS3h FP = HCV NS3 helicase inhibitors, primary screen, biochemical, fluorescence polarization, ChemBridge library; Hepatitis C virus NS3 helicase; NS3h Cy5-dT15 DNA binding; inhibition, % at 100 µM; 16,000 tested, 1.6% active; AID 687043, 2013;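 active means inhibition above the average over every tested compound plus 3 SD, cut at about 40% in these data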
Of the large screens only hits and unclear results are named; the others gave an inactive call.

CCOC(=O)c1ccc(-n2c(C)cc(/C=C3\NC(=S)NC3=O)c2C)cc1	none
COc1ccc(C(=O)N/C(=C/c2ccc(OCCOc3ccccc3OC)cc2)C(=O)NCC2CCCO2)cc1 (stereo unspecified)	none
COC(=O)c1ccc2c(c1O)C(=O)c1ccccc1C2=O	Cy5 interf NS3h 0.8
COc1ccc(NC(=O)CN(CCc2ccccc2)S(=O)(=O)c2ccccc2)cc1Cl	none
Cc1ccc(C(=O)N/C(=C\c2ccco2)C(=O)Nc2ccccc2C)cc1	none
CCOC(=O)c1c(NC(=O)c2ccc([N+](=O)[O-])cc2)sc2c1CCCCC2	none
Cc1ccc(-c2ccc(C=C3C(=O)NC(=O)NC3=O)o2)c([N+](=O)[O-])c1	Cy5 interf NS3h 0.72, HCV NS3h FP 41
Cc1n[nH]c(=S)n(/N=C\c2cc(Cl)ccc2Cl)c1=O	none
CC(C)C(=O)Nc1ccc2oc(-c3ccc(Cl)cc3)nc2c1	Cy5 interf NS3h 0.5
CC(C)c1ccccc1NC1=NS(=O)(=O)c2cc([N+](=O)[O-])ccc21	none
CN1C(=O)C(=O)c2cc(Br)ccc21	Cy5 interf NS3h 0.74
COCCOC(=O)C1=C(C)NC(=O)NC1c1ccc(OCC(N)=O)cc1 (stereo unspecified)	none
O=c1c2cc3c(nc2[nH]c(=S)n1Cc1ccccc1)CCCC3	none
COc1ccc(N(Cc2ccc(C(=O)NCc3ccccc3OC)cc2)S(=O)(=O)c2ccccc2)cc1	Cy5 interf NS3h 0.69
COc1ccc(C(=O)CSc2ncn(-c3ccccc3)n2)cc1	none
O=C(Cc1ccccc1)Nc1ccc(-c2nc3ccccc3s2)c(O)c1	Cy5 interf NS3h 1.2
Cc1ccc(-c2nc3cc(NC(=O)C(C)C)ccc3o2)cc1	none
Cc1ccc(N=C2NC(=O)/C(=C\c3cccc(Br)c3)S2)cc1C	Cy5 interf NS3h 0.79
COc1cc(C(=O)Nc2ccc3oc(-c4ccc5ccccc5c4)nc3c2)cc(OC)c1OC	Cy5 interf NS3h 0.72
CC(C)(C)C(=O)COc1ccc2ccc(=O)oc2c1	none
CCc1ccc(NC(=O)C(=O)NCc2ccc3c(c2)OCO3)cc1	none
O=C1NC(=Nc2ccc(Br)cc2)S/C1=C\c1ccc(O)cc1	none
Cc1cccc(NC(=O)/C(=C\c2cccs2)NC(=O)c2cccs2)c1	none
COCCN1C(=O)/C(=C/c2c(Cl)cccc2Cl)SC1=S	none
O=C(O/N=C\c1ccc([N+](=O)[O-])cc1)c1cccs1	Cy5 interf NS3h 0.75
COc1ccc(NC(=O)c2ccc(Cl)cc2)cc1Cl	none
O=C(N/N=C\c1ccc(Cl)cc1)c1ccc(O)cc1	none
CC1CN(c2c(Cl)cccc2[N+](=O)[O-])CCN1S(C)(=O)=O (stereo unspecified)	none
Cc1cc(/C=C(\C#N)C(=O)Nc2ccccc2)c(C)n1-c1cccc([N+](=O)[O-])c1	none
O=C(CN1C(=O)/C(=C/c2cccc(Br)c2)SC1=S)Nc1ccccn1	none
COc1ccc(-c2cn3ccccc3n2)cc1Br	Cy5 interf NS3h 0.79
O=C1C2C3C=CC(CC3)C2C(=O)N1/N=C\c1cc([N+](=O)[O-])cc(Br)c1O (stereo unspecified)	Cy5 interf NS3h 0.68
O=C1OC(c2ccccc2Br)=N/C1=C\c1cc2c(cc1Cl)OCO2	none
O=C1C2C3C=CC(CC3)C2C(=O)N1/N=C\c1ccc(I)o1 (stereo unspecified)	none
CCOc1ccc(C(=O)Nc2cccc([N+](=O)[O-])c2)cc1Cl	Cy5 interf NS3h 0.57
COc1ccc(C(=O)Nc2ccc(C)cc2C)cc1OC	none
Nc1nnnn1/N=C\c1ccc(C=O)cc1	Cy5 interf NS3h 0.71
O=C(/C=C/c1ccc2c(c1)OCO2)Nc1ccccc1F	none
COc1cc(C(=O)Nc2c(C)cccc2C(C)C)c(Br)c(OC)c1OC	Cy5 interf NS3h 1.2
COc1ccc2nc(SCC(=O)NCc3ccccc3)[nH]c2c1	none
O=C1NC(=O)N(c2ccccc2F)C(=O)/C1=C/c1ccc(O)c(Cl)c1	none
Cc1ccccc1NC(=O)CN(c1ccc(Cl)cc1)S(C)(=O)=O	none
O=C1NC(=S)S/C1=C\c1ccccc1OCc1ccc(Cl)cc1	none
Cc1cc(C(=O)N/N=C\C(Cl)=C\c2ccccc2)n[nH]1	none
O=C(NCCOC(=O)c1ccc(F)cc1)c1ccncc1	none
COc1ccc(NC(=O)c2cccc(Cl)c2)cc1Cl	Cy5 interf NS3h 0.7
CCC(C)NCC(O)Cn1c2ccc(Cl)cc2c2cc(Cl)ccc21 (stereo unspecified)	Cy5 interf NS3h 0.77
COc1ccc(N(CC(=O)NCCc2ccc(OC)c(OC)c2)S(=O)(=O)c2ccc(OC)c(OC)c2)cc1	Cy5 interf NS3h 1.2
O=C(NCc1ccc(Cl)cc1)c1cccc(I)c1	none
O=S(=O)(c1ccccc1C(O)(c1ccccc1)c1ccccc1)c1ccccc1C(O)(c1ccccc1)c1ccccc1	Cy5 interf NS3h 0.76
O=C(Nc1cccc(Cl)c1Cl)c1cc2nc(-c3ccc([N+](=O)[O-])cc3)cc(C(F)(F)F)n2n1	Cy5 interf NS3h 0.79
Cc1ccc(Nc2nc(-c3ccc(-c4ccccc4)cc3)cs2)cc1	none
COc1ccc(CCNC(=O)c2ccc(N(Cc3ccc(Cl)cc3)S(C)(=O)=O)cc2)cc1OC	Cy5 interf NS3h 0.75
Cc1cc(OCC(=O)Nc2cccnc2)cc(C)c1Cl	Cy5 interf NS3h 0.8
CCN(CC)c1ccc(/C=C2\C(=O)NC(=O)N(c3ccccc3OC)C2=O)cc1	none
O=C(O)CCCC(=O)OCc1ccco1	HCV NS3h FP 48
O=C(Nc1ccc2oc(-c3cccnc3)nc2c1)c1ccncc1	none
COc1ccccc1NC(=O)/C(=C/c1ccco1)NC(=O)c1ccc(C)cc1	Cy5 interf NS3h 1.3
Cc1cc(Br)cc(C)c1NC(=O)COc1ccccc1	none
O=C(O)CCC(=O)N1N=C(c2c(-c3ccccc3)c3cc(Cl)ccc3[nH]c2=O)CC1c1cccc([N+](=O)[O-])c1 (stereo unspecified)	none
CCN(CC)c1ccc(-n2c(O)c(C=C3C=Nc4ccccc43)sc2=S)cc1	none
COc1cc(/C=C2/SC(=NS(=O)(=O)c3ccccc3)NC2=O)c([N+](=O)[O-])cc1OC	none
CC12CC3CC(C)(C1)CC(CNC(=O)COc1ccccc1)(C3)C2	Cy5 interf NS3h 0.7
Cc1cc(C)c(NS(=O)(=O)c2cc(C)ccc2C)c(C)c1	none
COc1cc(C2C3=C(CC(C)(C)CC3=O)OC3=C2C(=O)CC(C)(C)C3)ccc1OCc1ccc([N+](=O)[O-])cc1	Cy5 interf NS3h 0.8
O=C(/C=C/c1ccc(-c2cccc([N+](=O)[O-])c2)o1)c1cccs1	none
COc1cc(C2C3=C(CC(C)(C)CC3=O)OC3=C2C(=O)CC(C)(C)C3)cc(I)c1O	none
Cc1ccc(C)c(S(=O)(=O)Nc2ccc(Cl)cc2)c1	none
CC(=O)Oc1cccc(N2C(=O)c3ccc(C(=O)Nc4cccc(C(=O)NCC(C)C)c4)cc3C2=O)c1	Cy5 interf NS3h 0.73
COC(=O)CN1C(=O)/C(=C/c2cc(OC)ccc2OC)SC1=S	none
COC(=O)c1c(C)oc2ccc(OC(C)=O)cc12	none
O=C(CN1C(=O)/C(=C/c2cccc(Br)c2)SC1=S)Nc1cccc(C(=O)O)c1	Cy5 interf NS3h 0.76
Cc1ccc(N=C2NC(=O)/C(=C/c3ccc(O)cc3)S2)cc1C	none
CCOC(=O)c1ccccc1NC(=O)c1cc(Cl)ccc1[N+](=O)[O-]	none
O=C1NC(=S)N(c2ccc(Br)cc2)C(=O)/C1=C/c1ccc(O)c(Cl)c1	none
NC(=O)COc1ccc(/C=C2\C(=O)NC(=O)N(Cc3ccccc3)C2=O)cc1	none
O=C(NC(=S)Nc1cccc(NC(=O)c2ccccc2Cl)c1)c1ccco1	HCV NS3h FP 44
O=C1OC(c2ccc(F)cc2)=N/C1=C\c1ccccc1[N+](=O)[O-]	none
O=C(COc1ccccc1[N+](=O)[O-])Nc1ccc(Cl)cc1Cl	none
Cc1cc2c(cc1C)NC(CC(=O)Nc1ccccc1F)C(=O)N2 (stereo unspecified)	none
